Experimental data as given in PubChem BioAssay AID1415 (NMMLSC, 2008).
The whole screen tested about 220,000 compounds, of which about 710 (0.32%) were called active. The entries come from a sample that favours actives as a whole. Values without a mark were called inactive. No stated cut-off is given here; in the data, active means binding response below about 49% or above about 150%; inactive means in between.

Target: Guanine nucleotide-binding protein G(o) subunit alpha (Homo sapiens) (UniProt P09471)
Sequence (P09471 whole entry, looked up): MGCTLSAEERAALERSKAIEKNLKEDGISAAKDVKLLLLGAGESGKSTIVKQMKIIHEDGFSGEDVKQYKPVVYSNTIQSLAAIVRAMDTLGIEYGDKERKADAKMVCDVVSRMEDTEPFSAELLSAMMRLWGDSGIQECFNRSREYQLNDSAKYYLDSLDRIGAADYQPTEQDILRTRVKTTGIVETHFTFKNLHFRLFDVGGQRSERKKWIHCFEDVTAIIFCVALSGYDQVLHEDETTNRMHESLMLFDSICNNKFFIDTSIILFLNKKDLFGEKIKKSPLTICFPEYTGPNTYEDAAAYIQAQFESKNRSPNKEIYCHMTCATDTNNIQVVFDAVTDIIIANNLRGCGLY
Assay: modulators of RGS4 binding to Galphao, primary screen, biochemical, multiplexed bead flow cytometry (AID 1415);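 further: fluorescent Galphao activated with aluminum fluoride binding bead-coupled RGS4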
Details: at 10 µM, actives lie on both sides

| Structure (SMILES) | binding response (% of control) |
| --- | --- |
| COc1cccc(C(=O)NNC(=O)c2ccccc2Br)c1 | 103% |
| Nc1ccccc1Sc1cc(Cl)nnc1Cl | 97.6% |
| COc1cc(NS(=O)(=O)c2ccc(NC(=O)c3ccc(S(=O)(=O)N4CCCCC4)cc3)cc2)ncn1 | 107% |
| CCCSc1nc(NCc2ccco2)c2c3c(sc2n1)COC(C)(CC)C3 (stereo not given) | 104% |
| COc1ccc(COCCN2CCN(S(=O)(=O)c3ccccc3)CCC2=O)cc1 | 84% |
| Cc1[nH]c2ccccc2c1/C=N\NC(=O)Cn1nnc(-c2ccccc2)n1 | 102% |
| Cn1cc(C(=O)NCc2ccccc2F)cn1 | 101% |
| O=C(CN1CCCCCC1)N1c2ccccc2Sc2ccc(C(F)(F)F)cc21 | 89.3% |
| O=C(NC1CCc2ccccc21)C12CN(Cc3ccccc3)CC1C(c1cccc([N+](=O)[O-])c1)=NO2 (stereo not given) | 99.7% |
| Cc1ccc(Cn2c(SCC(=O)N/N=C/c3ccccc3OCC(=O)O)nc3ccccc32)cc1 | 98.8% |
| C=CCn1c(=NC(=O)c2cccs2)sc2cc(NC(C)=O)ccc21 | 154% [activator] (active) |
| Cn1c(CC2Sc3ccccc3NC2=O)nnc1SCC(=O)c1ccc(Cl)cc1 (stereo not given) | 88.2% |
| Cc1cc(C)n(-c2ccc3nncn3n2)n1 | 97.6% |
| CCOC(=O)C1C(c2ccc(Cl)cc2)NC(=S)NC1(O)C(F)(F)F (stereo not given) | 102% |
| Fc1ccccc1/C=N/n1c(-c2cccnc2)n[nH]c1=S | 102% |
| Clc1ccc(C2CC(c3cccs3)n3ncnc3N2)cc1Cl (stereo not given) | 97.8% |
| Cn1c(SCC(=O)N2CCCc3ccccc32)nc2ccccc2c1=O | 89.2% |
| Cc1nc2cc(NC(=O)NC3CC3)ccc2n1C | 103% |
| COc1ccc(Cl)cc1C(=O)NNC(=O)c1nc2nc(C)cc(C)n2n1 | 103% |
| CN1CCN(C(CNS(=O)(=O)c2cccs2)c2cccnc2)CC1 (stereo not given) | 0.16% (active) |
| C#CCO[C@@H]1C[C@H](n2cnc3c(=O)[nH]c(NC(=O)C(C)C)nc32)O[C@@H]1CO | 81.4% |
| CCC(=O)Nc1nc(OC)cc(OC)n1 | 102% |
| COc1cc(/C=C/C(=O)N2c3ccccc3Sc3ccc(C(F)(F)F)cc32)cc(OC)c1OC | 103% |

| Structure (SMILES) | binding response (% of control) |
| --- | --- |
| COc1cccc2cc(/C(C)=N/NC(=O)c3ccco3)oc12 | 98% |
| COc1ccc(Cl)cc1C(=O)NNC(=S)NC(=O)/C=C/c1ccco1 | 104% |
| CN1CCN(S(=O)(=O)c2ccc(N3CCN(S(=O)(=O)c4cccs4)CC3)nc2)CC1 | 101% |
| Cc1ccccc1CC1(CO)CCCN(C(=O)c2cc(-c3ccccc3)no2)C1 (stereo not given) | 110% |
| O=C(CSc1nnc(-c2cccs2)n1Cc1ccccc1)N1CCc2ccccc2C1 | 99.4% |
| CCOC(=O)C1Sc2[nH]c(=O)sc2C(c2ccc(Cl)cc2)C1C(=O)OCC (stereo not given) | -41.2% (active) |
| Cc1cccc(CSc2nc3c(c(=O)n2C)SCC3)c1 | 98.4% |
| CC(C)=CCC/C(C)=C/C(=O)O | 92.6% |
| C=C(C)C(=O)Nc1cccc(C2=NOC3(C2)C[C@H](C(N)=O)N(C(=O)C(c2ccccc2)c2ccccc2)C3)c1 (stereo not given in full) | 100% |
| Cc1ccc(Cn2ccc(NC(=O)c3cc(C(C)C)on3)n2)cc1 | 49% (active) |
| NC(=O)[C@H]1CC2(CC(c3cccc(NC(=O)[C@H]4CCC(=O)N4)c3)=NO2)CN1C(=O)c1ccccc1C(=O)c1ccccc1 (stereo not given in full) | 101% |
| N#Cc1nc(Cc2ccccc2)oc1NCCc1ccccc1 | 103% |
| Oc1ccc(N=Nc2nccs2)c(O)c1 | -21.6% (active) |
| CC(Oc1ccccc1)C(=O)Nc1oc(-c2ccco2)c(-c2ccco2)c1C#N (stereo not given) | 96.1% |
| C=CCn1c(Cn2nnc3ccccc32)nnc1SCC(=O)N/N=C/c1cc(Br)cc(OC)c1O | -38.5% (active) |
| COc1ccccc1C(=O)n1nc(-c2ccccc2)nc1N | 98.8% |
| COCCCn1c(-c2cccs2)nc2nc3ccccc3nc21 | 103% |
| CCC(C)NC(=O)CN(C1CCCCC1)S(C)(=O)=O (stereo not given) | 99.8% |
| Cc1cc(NC(=O)OC(C)C)ccc1-c1ccc(NC(=O)OC(C)C)cc1C | 96.1% |
| O=C(CCc1ccccc1)NNC(=O)c1ccc(Br)cc1 | 109% |
| CC(=O)NS(=O)(=O)c1ccc(NC(=O)C2C3C=CC(C3)C2C(=O)O)cc1 (stereo not given) | 101% |
| CC(=O)Nc1nc(N(C)C)nc(N(C)C)n1 | 14.5% (active) |
| O=C(Cc1c[nH]c2ccccc12)OCCOC(=O)Cc1c[nH]c2ccccc12 | 97.3% |

| Structure (SMILES) | binding response (% of control) |
| --- | --- |
| CCc1c(C)nc2cc(-c3cccs3)[nH]n2c1=O | 93.5% |
| COc1cc(C(CCN2CCN(c3ccccc3)CC2)c2c(OC)cc(OC)c3ccc(=O)oc23)cc(OC)c1OC (stereo not given) | 101% |
| CCc1n[nH]c(=S)n1/N=C/c1c[nH]c2ccc(Br)cc12 | 103% |
| CCC(=O)Nc1cccc(C2=NOC3(C2)C[C@@H](C(N)=O)N(C(=O)c2cc([N+](=O)[O-])cc([N+](=O)[O-])c2C)C3)c1 (stereo not given in full) | 96% |
| Cc1ccc(NC(=O)NCC(c2cccnc2)N2CCOCC2)cc1 (stereo not given) | 105% |
| CC(CC(=O)C1C(C)C=CCC1(C)C)NNC(N)=O (stereo not given) | 101% |
| CCOCCCNC(=O)C(NC(=O)c1ccc(=O)[nH]c1)c1ccc(Cl)cc1 (stereo not given) | 98.1% |
| CCCCOC(=O)Cn1c(=N)n(CCN(CC)CC)c2ccccc21 | 184% [activator] (active) |
| COc1ccc(C2CC(c3ccccc3)Nc3ncnn32)cc1 (stereo not given) | 99.7% |
| CCN(CC)S(=O)(=O)c1ccc(NC(=O)c2cccnc2Cl)c(NC(=O)c2cccnc2Cl)c1 | 101% |
| COc1c(O)cc2oc(-c3ccc(O)c(O)c3)cc(=O)c2c1O | 90.8% |
| COc1ccc(C)cc1S(=O)(=O)N(CC(=O)Nc1cccc([N+](=O)[O-])c1)c1ccc(C)cc1 | 87.7% |
| Cc1nnc(SCC(=O)N2c3ccccc3C(C)(c3ccc(Cl)cc3)CC2(C)C)s1 (stereo not given) | 96.9% |
| CCNC(=O)CC1C(=O)N(c2ccc(F)cc2)C(=O)N1CCc1sccc1C (stereo not given) | 99.7% |
| O=C(CNCc1cccs1)Nc1cc(S(=O)(=O)N2CCCC2)ccc1Cl | 103% |
| CC(NC(=O)C1CCC(CNc2c(N3CCOCC3)c(=O)c2=O)CC1)c1ccccc1 (stereo not given) | 99.8% |
| OCCC1CN(Cc2ccc(Oc3ncccn3)cc2)CCN1CCc1ccccc1 (stereo not given) | 98.9% |
| COc1ccccc1NC(=O)C[n+]1ccccc1 | 96% |
| O=C(CSc1ccc2nnc(-c3ccccc3)n2n1)N1CCCc2ccccc21 | 156% [activator] (active) |
| Cc1ccc(NC(=O)c2oc(=O)c3ccccc3c2-c2ccccc2)c(C)c1 | 105% |
| CC(=O)NC1C(OCc2ccccc2)OC(COC(C)=O)C(OC(C)=O)C1OC(C)=O (stereo not given) | 101% |
| CC(C)=CCc1c(O)c(CC=C(C)C)c2occ(-c3ccc(O)cc3)c(=O)c2c1O | 96.8% |
| CCOc1cccc(OCCCOc2cccc3cccnc23)c1 | 93% |

| Structure (SMILES) | binding response (% of control) |
| --- | --- |
| Cc1[nH]c2ccccc2c1/C=N/NC(=O)CNC(=O)c1ccc2c(c1)OCO2 | 111% |
| COc1ccc(C)cc1NC(=O)CSc1ccc(Cl)cc1 | 105% |
| Oc1ccc2ccccc2c1N=Nc1nccs1 | 99.9% |
| COCC(C)n1c(C)cc(C(=O)COc2ccc(C)nc2[N+](=O)[O-])c1C (stereo not given) | 99.8% |
| COc1ccc(CC(=O)n2nc(-c3cccnc3)nc2N)cc1 | 96.8% |
| O=C(COc1ccc(Cl)cc1)N1CCN(c2cccc(C(F)(F)F)c2)CC1 | 101% |
| Cc1cc(N2CCOCC2)nc(-c2ccc(Br)cc2)n1 | 95.9% |
| O=C(NCc1ccc(F)cc1)C1CCC(CNc2c(N3CCOCC3)c(=O)c2=O)CC1 (stereo not given) | 11.6% (active) |
| CC(=O)c1cc(-c2ccccc2)n(CC(=O)NC2CCCCC2)c1C | 94.2% |
| CCCCCCCCCOC1OC(CO)C(O)C(O)C1NC(C)=O (stereo not given) | 98.8% |
| O=C(OCC1O[C@@H](OC(=O)c2cc(O)c(O)c(O)c2)[C@@H](OC(=O)c2cc(O)c(O)c(O)c2)[C@@H](OC(=O)c2cc(O)c(O)c(O)c2)[C@@H]1OC(=O)c1cc(O)c(O)c(O)c1)c1cc(O)c(O)c(O)c1 (stereo not given in full) | 1.38% (active) |
| Cc1cccc(S(=O)(=O)CC(=O)Nc2nc(-c3ccccc3)cs2)c1 | 183% [activator] (active) |
| COc1cc(OC)cc(C(=O)NCCSCc2ccco2)c1 | 93.2% |
| C=CCc1cccc2cc(C(=O)Nc3ccc(NC(C)=O)cc3)c(=O)oc12 | 102% |
| Cc1cccc(NC(=O)CSc2nnc(CCNC(=O)OC(C)(C)C)o2)c1C | 93.8% |
| COc1ccccc1NC(=O)CCCc1c[nH]c2ccccc12 | 440% [activator] (active) |
| COc1ccc(NC(=O)Cn2c(=O)n(Cc3ccco3)c(=O)c3ccccc32)cc1 | 101% |
| COc1ccc(CNC(=O)C2CCC(CNc3c(N4CCOCC4)c(=O)c3=O)CC2)cc1 (stereo not given) | 106% |
| COc1ccc(OC)c(-n2c(-c3ccn[nH]3)n[nH]c2=S)c1 | 96.7% |
| Cc1ccc2[nH]c(=O)c(CN3CCCCC3)c(-c3ccccc3)c2c1 | 101% |
| CC(OC(=O)c1ccc2ccccc2n1)C(=O)c1ccccc1 (stereo not given) | 103% |
